In PubChem BioAssay (Tox21):
Results filed as inconclusive are left out. The source made the active and inactive calls. Unless noted, calls come from the whole dose curve.

Key:
[1] = Nuclear factor erythroid 2-related factor 2/antioxidant responsive element (Nrf2/ARE) small molecule agonists: qHTS cell viability counter screen in human keratinocytes (AID 1919968; active = well fitted curve in the direction sought with a large enough effect in the repeat runs; an effect the other way counts as inactive or inconclusive; note: nearly all actives have a fitted effect of over 55% in size); conditions: KeratinoSens HaCaT ARE cells viability, CellTiter-Fluor, 24 h; series mostly up to 92.4 µM
Procedure, shortened: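 After a 5 h attachment period, ARE-reporter keratinocytes were dosed with compounds in DMSO and then cultured 23 h at 37 C. Cell viability came from CellTiter-Fluor signal read after a further 1 h.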

[2] = target: Gonadotropin-releasing hormone receptor (Homo sapiens) (UniProt P30968); experiment: Human gonadotropin-releasing hormone receptor (GnRHR) small molecule agonists, calcium flux assay in GnRHR-HEK293 cells (AID 1920063); conditions: calcium flux fluorescence, agonist mode; series mostly up to 57.6 µM; note: nearly all actives have a fitted effect of over 35% in size
Gonadotropin-releasing hormone receptor (Homo sapiens), sequence (P30968 whole entry, looked up): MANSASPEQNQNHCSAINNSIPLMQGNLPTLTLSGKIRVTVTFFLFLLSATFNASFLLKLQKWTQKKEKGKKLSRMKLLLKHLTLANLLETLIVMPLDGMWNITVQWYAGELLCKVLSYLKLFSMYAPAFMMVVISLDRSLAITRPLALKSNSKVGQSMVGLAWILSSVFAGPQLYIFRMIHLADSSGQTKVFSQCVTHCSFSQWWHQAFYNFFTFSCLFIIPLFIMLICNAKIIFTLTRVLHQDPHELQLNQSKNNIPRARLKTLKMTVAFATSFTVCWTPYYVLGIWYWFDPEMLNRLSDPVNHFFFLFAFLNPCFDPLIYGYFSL
Procedure, shortened: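 We seeded human GnRHR-expressing HEK293 cells for 18 hours, loaded them with calcium dye for an hour at 37 C, added test compounds, and recorded fluorescence intensity kinetically for three minutes.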

[3] = G protein-coupled receptor (GPCR) small molecule agonists, calcium flux assay: HEK293 wild type cell line counter screen (AID 1920065); conditions: HEK293 WT calcium flux, fluorescence, agonist mode; series mostly up to 57.6 µM
Procedure, shortened: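 Calcium-sensitive dye, loaded 1 h at 37 C into cells cultured 18 h, reports compound-evoked calcium release as fluorescence (Ex/Em 480/540), measured over 3 min. Agonist mode; 15-point titrations, triplicate.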

[4] = p53 small molecule agonists, cell-based qHTS assay with human liver microsomes: qHTS cell viability counter screen (AID 1963579); conditions: p53RE-bla HCT-116 viability, ATP luminescence, 16 h, HLM; series mostly up to 66 µM; note: nearly all actives have a fitted effect of over 45% in size
Procedure, shortened: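 Cells carrying the p53 response-element beta-lactamase reporter are treated for 16 h at 37 C with test compounds in the presence of human liver microsomes and NADPH (both 0.5 mg/mL final); ATP-based CellTiter-Glo luminescence then reports viability.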

[5] = p53 small molecule agonists, cell-based qHTS assay with rat liver microsomes: qHTS cell viability counter screen (AID 1963580); conditions: p53RE-bla HCT-116 + rat microsomes, ATP viability, 16 h; series mostly up to 66 µM; note: nearly all actives have a fitted effect of over 45% in size; note: potency is the fitted concentration of half-maximal effect
Procedure, shortened: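 HCT-116 p53RE-bla, 4,000 cells/well, 5 h pre-incubation; cpd + rat liver microsomes 0.5 mg/mL + NADPH 0.5 mg/mL (final); 16 h, 37 C; CellTiter-Glo, 30 min RT; luminescence.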

[6] = p53 small molecule agonists, cell-based qHTS assay: qHTS cell viability counter screen (AID 1963581); conditions: p53RE-bla HCT-116 viability, ATP luminescence, 16 h; series mostly up to 66 µM; note: nearly all actives have a fitted effect of over 45% in size
Procedure, shortened: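 Following 5 h attachment, HCT-116 p53RE-bla cells took up compound for 16 h at 37 C; the reporter was read with B/G FRET substrate (2 h RT), and viability then via CellTiter-Glo ATP luminescence.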

[7] = target: 5-hydroxytryptamine receptor 2A (Homo sapiens) (UniProt P28223); experiment: 5-hydroxytryptamine receptor 2A (HTR2A) small molecule antagonists, cell-based qHTS assay (AID 1963586); conditions: HTR2A-CHO cells, DOI-induced calcium flux, fluorescence; series mostly up to 61.5 µM; note: nearly all actives have a fitted effect of over 45% in size
5-hydroxytryptamine receptor 2A (Homo sapiens), sequence (P28223 whole entry, looked up): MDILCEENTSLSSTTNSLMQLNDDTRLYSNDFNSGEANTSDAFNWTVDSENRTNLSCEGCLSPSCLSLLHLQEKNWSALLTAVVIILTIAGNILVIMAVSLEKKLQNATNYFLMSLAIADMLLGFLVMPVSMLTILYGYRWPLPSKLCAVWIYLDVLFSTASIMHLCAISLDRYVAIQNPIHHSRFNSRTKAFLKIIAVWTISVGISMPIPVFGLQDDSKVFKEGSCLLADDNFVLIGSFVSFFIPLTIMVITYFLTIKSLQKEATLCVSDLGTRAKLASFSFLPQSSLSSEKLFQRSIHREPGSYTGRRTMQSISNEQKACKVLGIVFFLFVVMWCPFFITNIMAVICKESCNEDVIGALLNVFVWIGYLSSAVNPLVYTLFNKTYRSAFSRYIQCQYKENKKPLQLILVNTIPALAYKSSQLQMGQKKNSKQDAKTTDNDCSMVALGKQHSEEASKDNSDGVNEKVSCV
Procedure, shortened: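 Antagonist-mode intracellular calcium assay: DOI (4 nM) added after 5 min compound pre-incubation at room temperature to dye-loaded HTR2A-CHO cells. Fluorescence followed for 3 min, sampled every second.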

[8] = target: 5-hydroxytryptamine receptor 2A (Homo sapiens) (UniProt P28223); experiment: 5-hydroxytryptamine receptor 2A (HTR2A) small molecule agonists, cell-based qHTS assay (AID 1963587); conditions: HTR2A-CHO cells, calcium flux fluorescence, agonist mode; series mostly up to 76.8 µM; note: nearly all actives have a fitted effect of over 30% in size
Procedure, shortened: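 Kinetic calcium-flux fluorescence (2 min, 1 sec intervals) after compound addition in agonist mode. HTR2A-CHO cells were cultured 18 h, then dye-loaded 1 h at 37 C.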

[9] = target: Muscarinic acetylcholine receptor M1 (Homo sapiens) (UniProt P11229); experiment: Cholinergic receptor muscarinic 1 (CHRM1) small molecule antagonists, cell-based qHTS assay (AID 1963588); conditions: CHRM1-CHO antagonist mode, calcium flux fluorescence; series mostly up to 61.5 µM; note: nearly all actives have a fitted effect of over 40% in size
Muscarinic acetylcholine receptor M1 (Homo sapiens), sequence (P11229 whole entry, looked up): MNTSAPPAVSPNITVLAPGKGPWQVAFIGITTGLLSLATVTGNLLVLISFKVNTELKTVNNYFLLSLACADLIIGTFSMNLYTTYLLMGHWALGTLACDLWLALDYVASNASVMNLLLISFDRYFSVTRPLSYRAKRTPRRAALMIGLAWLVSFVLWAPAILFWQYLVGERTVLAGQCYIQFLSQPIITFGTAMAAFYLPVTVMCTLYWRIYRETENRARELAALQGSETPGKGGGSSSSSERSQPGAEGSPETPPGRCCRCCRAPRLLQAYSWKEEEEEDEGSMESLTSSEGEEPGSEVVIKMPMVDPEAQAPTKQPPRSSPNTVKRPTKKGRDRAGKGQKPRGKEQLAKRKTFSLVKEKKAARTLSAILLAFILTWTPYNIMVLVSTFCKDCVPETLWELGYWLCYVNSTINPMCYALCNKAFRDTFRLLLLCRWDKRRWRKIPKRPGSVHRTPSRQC
Procedure, shortened: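 CHRM1-CHO calcium-flux assay, antagonist mode. Cells were seeded 18 h, dye-loaded 1 h at 37 C and given compound for 5 min at RT, then acetylcholine was added at 50nM. FDSS fluorescence was read 3 min; 15 concentrations, three runs.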

[10] = target: Muscarinic acetylcholine receptor M1 (Homo sapiens) (UniProt P11229); experiment: Cholinergic receptor muscarinic 1 (CHRM1) small molecule agonists, cell-based qHTS assay (AID 1963589); conditions: CHRM1-CHO cells, agonist mode, calcium flux fluorescence; series mostly up to 76.8 µM; note: nearly all actives have a fitted effect of over 35% in size
Procedure, shortened: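 Measures agonist-induced intracellular calcium rise. Stable human CHRM1 CHO line, 1 h dye load at 37 C, compounds from DMSO, kinetic fluorescence read.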

[11] = cAMP Responsive Elements (CRE) small molecule agonists, cell-based qHTS assay (AID 1963590); conditions: CRE-bla HEK293T, beta-lactamase FRET ratio, 3 h; series mostly up to 92.4 µM
Procedure, shortened: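 A CRE-responsive beta-lactamase reporter in HEK 293T cells was used. Treatment ran 3 h at 37 C; detection used LiveBLAzer B/G FRET substrate for 2 h at room temperature.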

[12] = cAMP Responsive Elements (CRE) small molecule antagonists, cell-based qHTS assay (AID 1963591; active = well fitted inhibition curve with a large enough effect in the signal ratio in the repeat runs, not every such curve was filed as active; the % refers to the signal ratio); conditions: CRE-bla HEK293T, beta-lactamase FRET ratio; series mostly up to 92.4 µM
Procedure, shortened: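 HEK293T cells carrying a CRE-driven beta-lactamase reporter receive compound and NKH477 (0.25 uM final) for 3 h. Fluorescence from LiveBLAzer B/G FRET substrate is read after 2 h at room temperature.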

[13] = target: Beta-2 adrenergic receptor (Homo sapiens) (UniProt P07550); experiment: Adrenergic beta2 receptor (ADRB2) small molecule antagonists, cell-based qHTS assay (AID 1963592); conditions: CHO-ADRB2 cells, isoproterenol-stimulated cAMP HTRF ratio, 0.5 h; series mostly up to 92.4 µM; note: nearly all actives have a fitted effect of over 50% in size
Beta-2 adrenergic receptor (Homo sapiens), sequence (P07550 whole entry, looked up): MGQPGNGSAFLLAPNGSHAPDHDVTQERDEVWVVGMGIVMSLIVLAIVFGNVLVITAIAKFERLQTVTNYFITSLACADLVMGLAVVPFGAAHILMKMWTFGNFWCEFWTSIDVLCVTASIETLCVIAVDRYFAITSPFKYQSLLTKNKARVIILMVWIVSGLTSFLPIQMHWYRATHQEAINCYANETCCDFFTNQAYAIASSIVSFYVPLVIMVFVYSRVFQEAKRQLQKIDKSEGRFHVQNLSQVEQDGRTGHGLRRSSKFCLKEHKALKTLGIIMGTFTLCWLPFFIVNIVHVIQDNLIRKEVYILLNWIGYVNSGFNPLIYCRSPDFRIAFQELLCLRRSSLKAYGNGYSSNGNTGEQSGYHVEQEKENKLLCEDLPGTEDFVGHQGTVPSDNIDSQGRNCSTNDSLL
Procedure, shortened: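 Cells (CHO, stable ADRB2 overexpression) incubated 18-20hr at 37C; compounds added from DMSO; agonist mix (1nM isoproterenol, 100uM IBMX, 25uM Ro-20-1724) added; 0.5hr RT; d2-cAMP and anti-cAMP-cryptate added; 1hr RT; 665/615 nm read.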

[14] = target: D(2) dopamine receptor (Homo sapiens) (UniProt P14416); experiment: Dopamine D2 receptor (DRD2) small molecule agonists, cell-based qHTS assay (AID 1963594); conditions: HEK293-DRD2 cAMP HTRF, agonist mode, 30 min; series mostly up to 92.4 µM; note: nearly all actives have a fitted effect of over 35% in size
D(2) dopamine receptor (Homo sapiens), sequence (P14416 whole entry, looked up): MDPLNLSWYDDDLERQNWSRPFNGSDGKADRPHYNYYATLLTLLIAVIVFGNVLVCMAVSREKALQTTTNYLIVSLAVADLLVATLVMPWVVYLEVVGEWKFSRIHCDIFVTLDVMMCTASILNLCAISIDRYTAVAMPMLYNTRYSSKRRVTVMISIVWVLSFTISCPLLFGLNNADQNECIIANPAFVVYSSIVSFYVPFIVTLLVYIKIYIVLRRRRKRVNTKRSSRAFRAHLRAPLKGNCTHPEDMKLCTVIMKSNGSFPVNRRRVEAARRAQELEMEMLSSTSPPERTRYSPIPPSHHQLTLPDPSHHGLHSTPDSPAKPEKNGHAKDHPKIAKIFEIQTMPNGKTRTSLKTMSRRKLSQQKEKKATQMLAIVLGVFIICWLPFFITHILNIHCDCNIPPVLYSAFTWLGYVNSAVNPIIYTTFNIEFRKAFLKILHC
Procedure, shortened: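 cAMP accumulation in DRD2-HEK293 cells measured by HTRF after 1 h detection; compounds added 10 min before NKH477 (200nM […]) forskolin-analogue stimulation, 30 min at room temperature, with Ro20-1724 present at 0.1 mM final.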

[15] = target: D(2) dopamine receptor (Homo sapiens) (UniProt P14416); experiment: Dopamine D2 receptor (DRD2) small molecule antagonists, cell-based qHTS assay (AID 1963595; active = well fitted inhibition curve with a large enough effect in the signal ratio in the repeat runs, with a control signal flat; the % refers to the signal ratio); conditions: HEK293-DRD2 cAMP HTRF antagonist mode; series mostly up to 92.4 µM
Procedure, shortened: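 Readout: HTRF cAMP, cAMP-d2 competing with cellular cAMP for anti-cAMP cryptate, read after 1 h. Cells: DRD2-HEK293. Conditions: 0.1 mM Ro20-1724, 12 nM quinpirole, 200 nM NKH477, 30 min RT.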

[16] = target: KiSS-1 receptor (Homo sapiens) (UniProt Q969F8); experiment: Human kisspeptin (KISS1R) small molecule agonists, calcium flux assay in KISS1R-HEK293 cells (AID 1920064; active = well fitted curve in the direction sought with a large enough effect in the repeat runs; an effect the other way counts as inactive or inconclusive); conditions: KISS1R-HEK293, calcium flux fluorescence, agonist; series mostly up to 76.8 µM
KiSS-1 receptor (Homo sapiens), sequence (Q969F8 whole entry, looked up): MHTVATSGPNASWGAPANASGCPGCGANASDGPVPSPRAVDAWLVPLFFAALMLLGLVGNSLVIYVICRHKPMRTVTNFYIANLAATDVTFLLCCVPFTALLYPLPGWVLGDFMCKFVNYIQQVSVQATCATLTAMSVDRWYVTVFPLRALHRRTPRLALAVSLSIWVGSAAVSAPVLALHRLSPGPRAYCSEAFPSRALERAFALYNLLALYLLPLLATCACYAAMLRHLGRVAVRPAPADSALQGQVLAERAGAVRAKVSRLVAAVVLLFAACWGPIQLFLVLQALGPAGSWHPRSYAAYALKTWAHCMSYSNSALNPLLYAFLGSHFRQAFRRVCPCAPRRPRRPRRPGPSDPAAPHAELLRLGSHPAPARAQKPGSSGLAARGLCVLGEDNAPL
Procedure, shortened: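 Kinetic calcium assay, 1 s sampling over 3 min at Ex/Em 480/540, in HEK293 cells engineered with human KISS1R; compounds delivered in DMSO after 1 h dye loading.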

[17] = p53 small molecule agonists, cell-based qHTS assay with human liver microsomes (AID 1963577); conditions: HCT-116 p53RE-bla with human liver microsomes, ratio, 16 h; series mostly up to 66 µM
Procedure, shortened: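 Compounds act here after metabolic activation: human liver microsomes and NADPH, both at 0.5 mg/mL final, were co-added to p53RE-bla cells. Incubation ran 16 h at 37 C, followed by LiveBLAzer detection.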

[18] = p53 small molecule agonists, cell-based qHTS assay with rat liver microsomes (AID 1963578); conditions: HCT-116 p53RE-bla, beta-lactamase ratio, 16 h; series mostly up to 66 µM
Procedure, shortened: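 Read-out is beta-lactamase reporter fluorescence (LiveBLAzer, 2 h, room temperature, dark) in p53RE-bla cells treated 16 h at 37 C with compound, rat liver microsomes and NADPH, both 0.5 mg/mL final.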

[19] = p53 small molecule agonists, cell-based qHTS assay (AID 1963582; active = well fitted activation curve with a large enough effect in the signal ratio in the repeat runs, not every such curve was filed as active; the % refers to the signal ratio); conditions: HCT-116 p53RE-bla reporter, beta-lactamase FRET ratio, 16 h; series mostly up to 66 µM
Procedure, shortened: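 In this cell-based concentration-response screen, a p53 response element drives beta-lactamase; cells received DMSO-borne compounds after 5 h culture and were incubated a further 16 h before FRET substrate development.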

[20] = target: Beta-2 adrenergic receptor (Homo sapiens) (UniProt P07550); experiment: Adrenergic beta2 receptor (ADRB2) small molecule agonists, cell-based qHTS assay (AID 1963593); conditions: CHO-ADRB2 cells, cAMP HTRF, 30 min; series mostly up to 92.4 µM;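 note: CHO cells stably overexpressing human ADRB2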
Procedure, shortened: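 CHO cells stably over-expressing ADRB2 were plated overnight at 37C, then dosed with compounds plus a stimulation mix containing 100uM IBMX and 25uM Ro-20-1724 for 0.5hr at room temperature. cAMP was measured by HTRF competition, 1hr.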

Measured: Potency

Cc1ccccc1S
not listed: [16] | [17] | [18] | [19] | [20]
inactive: all other assays above

CC(CO)(CO)CO
not listed: [3] | [5] | [19] | [20]
inactive: all other assays above

O=C1c2ccccc2C(=O)c2c(Cl)cccc21
active: [5] 965 nM
not listed: [3] | [4] | [8] | [9] | [11] | [12] | [14]
inactive: all other assays above

OC[C@H]1O[C@@H](OCCc2ccc(O)cc2)[C@H](O)[C@@H](O)[C@@H]1O
not listed: [4] | [8] | [9] | [14] | [16]
inactive: all other assays above

C1CCOC1
not listed: [4] | [11] | [13] | [16] | [20]
inactive: all other assays above
